# Compounds with a hit are over-represented: about 4.6% of the library has one in this group of screens.
# PfHsp90 yeast 2: growth inhibition of yeast expressing Plasmodium Hsp90; inhibition, % at 9.4 µM; S. cerevisiae expressing PfHsp90, BacTiter-Glo ATP, 48 h; yeast lacking PDR1 and PDR3 efflux regulators; AID 504621; 310,000 compounds, 0.32% hits;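 active = every replicate shows inhibition above about 80%, whatever the replicate mean, limit read from the data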;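 note: 0% = DMSO neutral controls and 100% = 20 µM radicicol positive controls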
# TIM10 inh: growth inhibitors of TIM10 yeast strain; AID 463195; 330,000 compounds, 1.4% hits; S. cerevisiae TIM10 strain growth, BacTiter-Glo luminescence, 24 h; inhibition, % at 10 µM;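 active = inhibition of 40% or more at the single tested concentration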;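 note: wild-type TIM10 isogenic control strain grown at permissive 25 °C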
# tim23-1 inh: tim23-1 yeast growth inhibition; S. cerevisiae tim23-1 growth, BacTiter-Glo luminescence, 24 h; inhibition, % at 20 µM; 330,000 compounds, 1.3% hits; AID 463212;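 active = growth inhibition of the mutant yeast at or above 50%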;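 note: temperature-sensitive mutant grown at 25 °C; plate controls were DMSO-treated mutant yeast for no effect and medium wells lacking yeast for full effect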
# SKKanGAS inh: inhibitors of SKKanGAS S. pyogenes growth in kanamycin (SK-promoter or general growth effect); BacTiter-Glo, 6 h; inhibition, % at 7.5 µM; AID 1662; 300,000 compounds, 1.3% hits;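 active = mean replicate score, as percent of positive control median, at least 50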;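 note: strain carries kanamycin resistance gene driven by streptokinase promoter and grows in 40 µg/ml kanamycin; loss of luminescence reflects streptokinase promoter inhibition or plain growth inhibition; 0% = median of DMSO wells and 100% = positive control at its reference dose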
# V-ATPase pHluor: regulators of yeast V-ATPase proton transport; S. cerevisiae, pHLuorin cytosolic pH fluorescence; response, % at 10 µM; 350,000 compounds, 0.37% hits; in the data active = response mostly above about 7.3%, no sharp cut-off; inactive = mostly below about 5.4%; note: actives read high
# tim10-1 inh: tim10-1 yeast growth inhibition; 330,000 compounds, 2.2% hits; S. cerevisiae tim10-1 ts strain growth, BacTiter-Glo, 24 h; AID 463190; inhibition, % at 20 µM;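 active = inhibition of at least 40%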;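 note: mutant grown at 25 °C; 0% = DMSO wells with yeast and 100% = wells holding no yeast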
# TIM10 conf: TIM10 yeast growth inhibition, confirmed; shares compounds with TIM10 inh; S. cerevisiae tim10 strain growth, BacTiter-Glo luminescence, 24 h; inhibition, % at 10 µM; 4,600 compounds, 63% hits; AID 463215;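 active = inhibition of yeast growth at or above a set limit in either of two replicates at 10 µM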;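 note: this counterscreen used the strain with wild-type TIM10; 0% = yeast with DMSO and 100% = medium wells lacking yeast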
# Active calls of the source: *; . = no result shown.
SMILES,PfHsp90 yeast 2,TIM10 inh,tim23-1 inh,SKKanGAS inh,V-ATPase pHluor,tim10-1 inh,TIM10 conf
CCOCCCNC(=S)N1C2CCC1CC(NC(=O)NC13CC4CC(CC(C4)C1)C3)C2 (stereo not drawn),9.8,-7.6,-10.4,-8.3,1.1,-7.8,.
Cc1ccc(Cl)cc1N1CCN(C(=O)CSc2nnc3n2C(C)(C)Cc2ccccc2-3)CC1,.,16.1,4.4,36.4,3.1,2.3,.
Cc1nc(NC(=O)C2CC2)sc1C(=O)Nc1ccccc1,-0.6,-2.5,16.1,1.5,-1.5,-2.3,.
O=C(N/N=C/c1cccc2ccccc12)c1ccc(CN2CCOCC2)cc1,-2.7,8.9,14.4,-2.9,-2.2,-3.1,.
COc1ccc(C2=COc3ccccc3C(=O)N2)cc1,.,8.4,13.7,-2.4,2.6,10.7,.
CCCCNC(=O)N1CCCN(c2ccc(C#N)cn2)CC1,-30.4,13.1,15.1,-1.6,-0.3,9.9,.
COc1cc(OC)c(N2CC(C(=O)Nc3cccc(C(=O)NC4CC4)c3)CC2=O)cc1Cl (stereo not drawn),-7.3,82.1*,-3.8,.,-1.0,-1.2,-3.6
COC(=O)C1=C(C)N(c2ccc(C)cc2)/C(=C/c2cccs2)C1=O,.,42.6*,33.8,0.5,0.6,38.4,31.7*
Cc1ccc(N(C(=O)c2cnccn2)C(C(=O)NC2CCCCC2)c2ccc(O)cc2)cc1 (stereo not drawn),-19.5,-3.7,3.9,9.1,0.7,17.2,.
COc1ccc(-c2nc(C#N)c(NCCc3ccccc3)o2)cc1OC,14.4,45.6*,48.1,4.0,2.3,23.7,41.3*
Cc1cccc(C(=O)Nc2cc(S(=O)(=O)N3CCOCC3)ccc2N2CCCC2)c1,.,1.1,-2.9,.,3.4,11.8,.
COc1ccc(-c2cn3cc(C)ccc3n2)cc1F,17.9,61.2*,36.5,-18.0,0.5,27.4,57.3*
O=C(O)CCS(=O)(=O)c1cc(Br)cc2c1N(C(=O)C1CC1)CC2,17.2,12.6,12.3,11.3,-0.3,6.2,.
COC(=O)C1=NN(C(=O)c2cccc(Br)c2)C(O)(c2ccc(Cl)cc2)C1 (stereo not drawn),-10.7,45.1*,22.3,86.0*,-3.4,35.3,3.2
Cc1[nH]c(=S)sc1Cc1ccc(Cl)c(Cl)c1,.,41.7*,18.1,27.6,.,28.2,-12.6
O=C(c1ccco1)N(Cc1cccc([N+](=O)[O-])c1)c1ccc(Br)cc1,-0.1,13.2,24.5,0.8,-7.1,23.6,.
Fc1ccc(-c2nn(-c3ccccc3)cc2CNCc2ccccc2)cc1,10.2,16.6,28.6,5.2,-2.5,10.9,.
Cc1ccccc1NC(=S)N/N=C/C(C)c1ccccc1 (stereo not drawn),-16.7,41.1*,25.0,-2.1,2.4,23.0,27.4
CN(C(=S)Nc1ccc(SC(F)F)cc1)C(c1ccccc1)c1ccccc1,3.3,41.8*,18.7,21.5,-3.2,19.1,40.4*
O=S1(=O)CCC(NS(=O)(=O)/C=C/c2ccccc2)C1 (stereo not drawn),19.3,2.5,-4.2,0.8,0.0,10.9,.
Nc1ccc(-c2nc3ccc(N)cc3[nH]2)cc1,11.3,9.4,9.6,-4.4,-4.2,-18.7,.
O=C(NC(=S)Nc1ccc(S(=O)(=O)NC2CCCCC2)cc1)c1cccs1,-61.5,40.7*,35.6,31.2,-1.4,31.0,38.2*
CC(C)C(c1nnnn1C1CCCCC1)N1CCc2ccccc2C1 (stereo not drawn),.,25.3,28.2,-4.7,-0.7,31.6,.
COC(=O)C1=C(C)N(c2ccc(C)c(C)c2)/C(=C/c2ccco2)C1=O,10.2,48.4*,38.3,1.5,1.4,37.5,47.3*
O=c1c(-c2nnc(SCc3ccc(Cl)c(Cl)c3)o2)cccn1Cc1ccccc1,-20.7,42.9*,42.3,21.4,1.1,33.3,30.1*
SMILES,PfHsp90 yeast 2,TIM10 inh,tim23-1 inh,SKKanGAS inh,V-ATPase pHluor,tim10-1 inh,TIM10 conf
COc1ccc(-c2cc(C(F)F)n3ncc(C(=O)NCC4CCCO4)c3n2)cc1 (stereo not drawn),-2.8,45.2*,20.6,-0.7,-99.2,22.6,34.1*
CC(/C=C1\SC(=S)N(NS(=O)(=O)c2ccc(C)cc2)C1=O)=C\c1ccccc1,-45.7,48.2*,28.6,78.3*,-1.9,27.9,25.2
CC(=O)Nc1cc(C(=O)N2CCc3ccccc3C2)ccc1Sc1ccc(Cl)cc1,3.8,41.6*,42.5,15.9,3.1,35.1,-9.3
O=C(Nc1ccc2c(c1)CCC2)c1cc2ccccc2o1,14.9,55.8*,44.3,-6.7,3.7,20.4,-17.7
COc1cccc(-c2nc(NCc3ccccc3)c3ccccc3n2)c1O,-33.1,-11.9,4.4,-1.5,0.2,22.4,.
COc1ccccc1C(=O)NCCNc1ccc([N+](=O)[O-])cc1Cl,32.5,-13.1,3.4,-3.6,2.7,-8.9,.
COc1ccc(OCC(O)Cn2cnc(-c3ccc(Br)cc3)c2)cc1 (stereo not drawn),21.8,51.8*,7.3,-1.2,0.6,6.6,-22.8
CCn1c(SCC(=O)Nc2oc(-c3ccccc3)c(-c3ccccc3)c2C#N)nnc1-c1cc(OC)cc(OC)c1,-10.9,17.8,17.7,30.4,-0.5,14.1,.
CCn1c(COc2ccccc2)nnc1SCC(=O)CC(=O)Nc1ccccc1OC,.,27.7,27.7,33.6,-2.2,25.4,.
Cc1c(C)c2ccc(OC(C)C(=O)N3C[C@H]4C[C@@H](C3)c3cccc(=O)n3C4)c(C)c2oc1=O (stereo partly drawn),23.4,59.3*,-4.0,-2.3,0.3,-12.7,-7.0
CC(C)c1ccccc1NC(=S)NC1CCCCC1,-1.5,46.2*,14.4,6.8,1.0,37.0,25.2
O=C(Nc1ccon1)Nc1ccc(Cl)cc1Cl,-4.5,29.7,28.3,18.3,-2.9,33.4,.
Cc1cc(-c2n[nH]c(=S)n2-c2ccccc2C)cs1,-9.6,12.7,13.7,-11.0,-2.9,22.5,.
CC(=O)Oc1oc(-c2ccccc2)nc1C=Nc1ccc(N(C)C)cc1,-2.7,44.8*,46.8,0.4,-1.3,29.4,22.0
COc1ccc(CN2C(=NC(=O)C3CC3)SC3CS(=O)(=O)CC32)cc1OC (stereo not drawn),16.8,-1.3,4.7,-6.5,18.4,-14.9,.
O=S(=O)(c1ccc(-c2csc(-c3cccnc3)n2)cc1)N1CCCCC1,.,48.2*,20.7,4.9,-3.4,37.1,27.9
CC1(c2ccc(OC(F)F)cc2)NC(=O)N(CC(=O)Nc2cccc(S(N)(=O)=O)c2)C1=O (stereo not drawn),-4.7,-10.8,3.9,-4.8,-0.8,-4.6,.
O=C(Nc1cccc(Cl)c1)c1cnn2cccnc12,15.7,51.6*,45.3,-8.1,-0.3,23.2,35.0*
Cc1ccc(/C=N/Nc2nc(C)cc(C)n2)cc1,-9.9,74.0*,-18.0,-10.9,-5.3,-11.6,8.6
CC(=O)Oc1ccc(/C=N/NC(=S)Nc2ccccc2)cc1,-13.0,40.9*,48.3,-4.3,1.4,21.8,25.8
CCOC(=O)/C=C/C(=O)OCC(=O)NCc1ccccc1,8.6,41.6*,34.4,.,-1.3,36.3,21.1
